This is an account of results in PubChem BioAssay (Tox21).

Inconclusive results are not listed. The source made the active and inactive calls. Unless noted, the call rests on the fitted dose curve; in most records, active means well fitted cell-killing curve with a large enough effect in the repeat runs; inconclusive means weak or mixed curves, or effect the other way; inactive means no such curve, though single readings can be large or run the other way.
On the % scale 0 is the no-effect control and ±100 the full control effect.

The nature of the first assay: qHTS assay for small molecule agonists of the antioxidant response element (ARE) signaling pathway - cell viability counter screen (AID 743203; calls by dose curve; further: nearly all actives have a fitted effect of over 55% in size). The conditions noted are these: ARE-bla HepG2 viability, CellTiter-Glo luminescence, 16 h; series mostly up to 73.3 µM; viability change, negative = cytotoxic: at the top concentration. The method in brief: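 Cells (ARE-bla HepG2, 2,000/well) receive DMSO-dissolved compounds after a 5 hrs rest. Plates incubate 16 hrs at 37C/5% CO2. CellTiter-Glo luminescence is then recorded after 30 min at room temperature.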
On the technique in general: qHTS replaces the single test concentration by a dilution series.
As for `CCC(C)n1c(=O)[nH]c(C)c(Br)c1=O` (stereo not drawn), the “viability change, negative = cytotoxic” value is 13.2% (inactive).

As to `C[N+](C)=CCl`, the “viability change, negative = cytotoxic” value was 5.55% (inactive).

In the case of `CCOP(=S)(OCC)Oc1cc(-c2ccccc2)on1`, the “viability change, negative = cytotoxic” value is -3.97% (inactive).

`CC(C)(C)OC(=O)c1ncn2c1[C@@H]1CCCN1C(=O)c1c(Br)cccc1-2`: the “viability change, negative = cytotoxic” value is 13.1% (inactive).

Turning to `O=C(Cc1ccccc1)OCc1ccccc1`, the “viability change, negative = cytotoxic” value is 7% [at 94.8 µM] (inactive).

For the compound `CCOC(=O)NC(=S)Nc1ccccc1NC(=S)NC(=O)OCC`, the “viability change, negative = cytotoxic” value is -7.07% (inactive).

For `O=NN1CCN(N=O)CC1`, the “viability change, negative = cytotoxic” value was 1.77% (inactive).

With `COc1cc(OC)nc(Sc2cccc(Cl)c2C(=O)O)n1`, the “viability change, negative = cytotoxic” value is 3.17% (inactive).

`CN1CCC(O)(c2ccc(F)cc2)C(C(=O)c2ccc(F)cc2)C1` (stereo not drawn): the “viability change, negative = cytotoxic” value was 15.9% (inactive).

For `CCCCc1ccc(O)cc1`, the “viability change, negative = cytotoxic” value was 6.3% (inactive).

As for `CN1C(=S)CN=C(c2ccccc2)c2cc(Cl)ccc21`, the “viability change, negative = cytotoxic” value is 15.9% (inactive).

In the case of `C#C[C@]1(O)C=C[C@H]2[C@@H]3CCC4=CC(=O)CC[C@@H]4[C@H]3CC[C@@]21CC`, the “viability change, negative = cytotoxic” value is 2.18% (inactive).

On to `CC(CC(C#N)(c1ccccc1)c1ccccc1)N(C)C` (stereo not drawn), for which the “viability change, negative = cytotoxic” value was -0.291% (inactive).

As for `Nc1c(Br)cc([N+](=O)[O-])cc1[N+](=O)[O-]`, the “viability change, negative = cytotoxic” value is 7.79% [at 94.8 µM] (inactive).

As for `CNC(=O)Oc1ccccc1C1OCCO1`, the “viability change, negative = cytotoxic” value was -9.21% (inactive).

In the case of `BrCCCCCCBr`, the “viability change, negative = cytotoxic” value was 2.39% (inactive).

As for `CC1(C(=O)Nc2ccc(O)c(Cl)c2Cl)CCCCC1`, the “viability change, negative = cytotoxic” value was -3.04% (inactive).

As to `CC1=NNC(=O)N(/N=C/c2cccnc2)C1`, the “viability change, negative = cytotoxic” value was 2.12% (inactive).

In the case of `CCCSP(=O)(OCC)Oc1ccc(Br)cc1Cl` (stereo not drawn), the “viability change, negative = cytotoxic” value is 14.6% (inactive).

`N#CC(CCc1ccc(Cl)cc1)(Cn1cncn1)c1ccccc1` (stereo not drawn): the “viability change, negative = cytotoxic” value is -11.4% (inactive).

As for `CCOP(=S)(OCC)SCSP(=S)(OCC)OCC`, the “viability change, negative = cytotoxic” value was -0.101% (inactive).

As to `CCCCOC(=O)c1ccccc1C(=O)O`, the “viability change, negative = cytotoxic” value is -3.94% (inactive).

Regarding `Nc1cnn(-c2ccccc2)c(=O)c1Cl`, the “viability change, negative = cytotoxic” value was 6.43% (inactive).

For the compound `CCCCOP(=O)(O)OCCCC`, the “viability change, negative = cytotoxic” value is 10.8% (inactive).

As for `COP(N)(=S)Oc1ccccc1C(=O)OC(C)C` (stereo not drawn), the “viability change, negative = cytotoxic” value was 0.645% (inactive).

For the compound `CNC(=O)Oc1ccc(N(C)C)c(C)c1`, the “viability change, negative = cytotoxic” value was -22.2% (inactive).

Another assay can be described thus: qHTS assay for small molecule activators of the heat shock response signaling pathway - cell viability counter screen (AID 743209). Further: nearly all actives have a fitted effect of over 50% in size. The conditions noted are these: HSE-bla HeLa viability, CellTiter-Glo luminescence, 5 h; series mostly up to 62.6 µM; activity change, negative = cytotoxicity: at the top concentration. The method in brief:
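Quantitative HTS format, Tox21 10K library. HeLa cells carrying an HSE-driven beta-lactamase reporter were treated 5 h at 37 C, then assessed for viability by CellTiter-Glo luminescence.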
As for `CCC(C)n1c(=O)[nH]c(C)c(Br)c1=O` (stereo not drawn), the “activity change, negative = cytotoxicity” value is -0.0046% (inactive).

Turning to `C[N+](C)=CCl`, the “activity change, negative = cytotoxicity” value is 20% (inactive).

Regarding `CCOP(=S)(OCC)Oc1cc(-c2ccccc2)on1`, the “activity change, negative = cytotoxicity” value was 7.61% (inactive).

Consider `CC(C)(C)OC(=O)c1ncn2c1[C@@H]1CCCN1C(=O)c1c(Br)cccc1-2`, for which the “activity change, negative = cytotoxicity” value is 11.2% (inactive).

For the compound `O=C(Cc1ccccc1)OCc1ccccc1`, the “activity change, negative = cytotoxicity” value is -1.11% [at 81.1 µM] (inactive).

On to `CCOC(=O)NC(=S)Nc1ccccc1NC(=S)NC(=O)OCC`, for which the “activity change, negative = cytotoxicity” value is -5.13% (inactive).

On to `O=NN1CCN(N=O)CC1`, for which the “activity change, negative = cytotoxicity” value was -1.3% (inactive).

As for `COc1cc(OC)nc(Sc2cccc(Cl)c2C(=O)O)n1`, the “activity change, negative = cytotoxicity” value is -8.17% (inactive).

Consider `CCCCc1ccc(O)cc1`, for which the “activity change, negative = cytotoxicity” value was 9.71% (inactive).

In the case of `CN1C(=S)CN=C(c2ccccc2)c2cc(Cl)ccc21`, the “activity change, negative = cytotoxicity” value was -2.76% (inactive).

As to `C1CCC(C2CCCCC2)CC1`, the “activity change, negative = cytotoxicity” value is -2.46% (inactive).

For `C#C[C@]1(O)C=C[C@H]2[C@@H]3CCC4=CC(=O)CC[C@@H]4[C@H]3CC[C@@]21CC`, the “activity change, negative = cytotoxicity” value is -2.29% (inactive).

`CC(CC(C#N)(c1ccccc1)c1ccccc1)N(C)C` (stereo not drawn): the “activity change, negative = cytotoxicity” value was 2.3% [at 81.1 µM] (inactive).

With `CCCCCCBr`, the “activity change, negative = cytotoxicity” value is -10.8% [at 81.1 µM] (inactive).

Take `Nc1c(Br)cc([N+](=O)[O-])cc1[N+](=O)[O-]`: the “activity change, negative = cytotoxicity” value was 2.63% [at 81.1 µM] (inactive).

For `Nc1cc(Cl)ccc1O`, the “activity change, negative = cytotoxicity” value is -10.7% (inactive).

Turning to `O=[N+]([O-])c1ccc2c3c(cccc13)CC2`, the “activity change, negative = cytotoxicity” value is -8.84% (inactive).

`BrCCCCCCBr`: the “activity change, negative = cytotoxicity” value is 5.01% (inactive).

For the compound `CCN(CC)c1nc(C)cc(OP(=S)(OC)OC)n1`, the “activity change, negative = cytotoxicity” value was 1.65% (inactive).

On to `CCOc1nc(C(Cl)(Cl)Cl)ns1`, for which the “activity change, negative = cytotoxicity” value is -5.7% (inactive).

`C[C@H]1CCC[C@H](O)CCCCCc2cc(O)cc(O)c2C(=O)O1`: the “activity change, negative = cytotoxicity” value is 2.33% [at 81.1 µM] (inactive).

Consider `CC(Cl)(Cl)[N+](=O)[O-]`, for which the “activity change, negative = cytotoxicity” value is -1.85% (inactive).

`CC(COc1ccc(Oc2ccccc2)cc1)Oc1ccccn1` (stereo not drawn): the “activity change, negative = cytotoxicity” value was 10.9% (inactive).

Regarding `CC1(C(=O)Nc2ccc(O)c(Cl)c2Cl)CCCCC1`, the “activity change, negative = cytotoxicity” value is 15.6% (inactive).

For the compound `CCNc1nc(NC(C)C)nc(OC)n1`, the “activity change, negative = cytotoxicity” value was 0.856% (inactive).

With `CC1=NNC(=O)N(/N=C/c2cccnc2)C1`, the “activity change, negative = cytotoxicity” value is -0.0004% (inactive).

As for `CCCSP(=O)(OCC)Oc1ccc(Br)cc1Cl` (stereo not drawn), the “activity change, negative = cytotoxicity” value was 6.12% (inactive).

`N#CC(CCc1ccc(Cl)cc1)(Cn1cncn1)c1ccccc1` (stereo not drawn): the “activity change, negative = cytotoxicity” value was -11% (inactive).

Take `CCOP(=S)(OCC)SCSP(=S)(OCC)OCC`: the “activity change, negative = cytotoxicity” value was -2.91% (inactive).

As for `CCCCOC(=O)c1ccccc1C(=O)O`, the “activity change, negative = cytotoxicity” value was 4.12% (inactive).

As for `Nc1cnn(-c2ccccc2)c(=O)c1Cl`, the “activity change, negative = cytotoxicity” value is 5.29% (inactive).

`O=C(Nc1ccccc1)N(Cc1ccc(Cl)cc1)C1CCCC1`: the “activity change, negative = cytotoxicity” value was -1.2% (inactive).

For the compound `CCCCOP(=O)(O)OCCCC`, the “activity change, negative = cytotoxicity” value is -3.47% (inactive).

As for `COP(N)(=S)Oc1ccccc1C(=O)OC(C)C` (stereo not drawn), the “activity change, negative = cytotoxicity” value was 0.509% (inactive).

In the case of `CNC(=O)Oc1ccc(N(C)C)c(C)c1`, the “activity change, negative = cytotoxicity” value is 3.92% (inactive).

The nature of another assay: qHTS assay for small molecule activators of the heat shock response signaling pathway (AID 743210; active means well fitted activation curve with a large enough effect in the signal ratio in the repeat runs, with a control signal flat, not every such curve was filed as active; the % refers to the signal ratio). The conditions noted are these: HeLa HSE-bla reporter, beta-lactamase ratio, 5 h; series mostly up to 62.6 µM; activation: at the top concentration. The method in brief: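 HSE-bla HeLa cells (beta-lactamase reporter under heat shock response elements), plated overnight, then exposed to compounds 5 h at 37 C; LiveBLAzer B/G FRET substrate added, 2.5 h at room temperature, fluorescence intensity read.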
Take `CCC(C)n1c(=O)[nH]c(C)c(Br)c1=O` (stereo not drawn): the “activation” value is -0.687% (inactive).

Consider `C[N+](C)=CCl`, for which the “activation” value was 0.229% (inactive).

`CCOP(=S)(OCC)Oc1cc(-c2ccccc2)on1`: the “activation” value was 1.86% (inactive).

Take `CC(C)(C)OC(=O)c1ncn2c1[C@@H]1CCCN1C(=O)c1c(Br)cccc1-2`: the “activation” value was -0.0388% (inactive).

`O=C(Cc1ccccc1)OCc1ccccc1`: the “activation” value is 0.7% [at 81.1 µM] (inactive).

Take `CCOC(=O)NC(=S)Nc1ccccc1NC(=S)NC(=O)OCC`: the “activation” value was 4.15% (inactive).

As for `O=NN1CCN(N=O)CC1`, the “activation” value is -0.0245% (inactive).

For the compound `COc1cc(OC)nc(Sc2cccc(Cl)c2C(=O)O)n1`, the “activation” value was 0.005% (inactive).

For the compound `CCCCc1ccc(O)cc1`, the “activation” value is -0.554% (inactive).

`CN1C(=S)CN=C(c2ccccc2)c2cc(Cl)ccc21`: the “activation” value was 0.117% (inactive).

For the compound `C1CCC(C2CCCCC2)CC1`, the “activation” value was -1.22% (inactive).

In the case of `C#C[C@]1(O)C=C[C@H]2[C@@H]3CCC4=CC(=O)CC[C@@H]4[C@H]3CC[C@@]21CC`, the “activation” value was -2.64% (inactive).

`CC(CC(C#N)(c1ccccc1)c1ccccc1)N(C)C` (stereo not drawn): the “activation” value is -1.13% [at 81.1 µM] (inactive).

For the compound `CCCCCCBr`, the “activation” value is 0.222% [at 81.1 µM] (inactive).

`Nc1c(Br)cc([N+](=O)[O-])cc1[N+](=O)[O-]`: the “activation” value was -1.73% [at 81.1 µM] (inactive).

As for `Nc1cc(Cl)ccc1O`, the “activation” value is 0.0066% (inactive).

As for `BrCCCCCCBr`, the “activation” value is 0.238% (inactive).

Regarding `CCN(CC)c1nc(C)cc(OP(=S)(OC)OC)n1`, the “activation” value was 1.47% (inactive).

Turning to `CCOc1nc(C(Cl)(Cl)Cl)ns1`, the “activation” value was -1.52% (inactive).

`CC(Cl)(Cl)[N+](=O)[O-]`: the “activation” value was 0.125% (inactive).

Take `CC1(C(=O)Nc2ccc(O)c(Cl)c2Cl)CCCCC1`: the “activation” value was 1.5% (inactive).

With `CCNc1nc(NC(C)C)nc(OC)n1`, the “activation” value is -1.53% (inactive).

With `CC1=NNC(=O)N(/N=C/c2cccnc2)C1`, the “activation” value is -1.57% (inactive).

`CCCSP(=O)(OCC)Oc1ccc(Br)cc1Cl` (stereo not drawn): the “activation” value was 0.577% (inactive).

On to `N#CC(CCc1ccc(Cl)cc1)(Cn1cncn1)c1ccccc1` (stereo not drawn), for which the “activation” value is -0.72% (inactive).

On to `CCOP(=S)(OCC)SCSP(=S)(OCC)OCC`, for which the “activation” value is 0.964% (inactive).

For the compound `CCCCOC(=O)c1ccccc1C(=O)O`, the “activation” value was -1.46% (inactive).

For the compound `Nc1cnn(-c2ccccc2)c(=O)c1Cl`, the “activation” value was -1.77% (inactive).

In the case of `O=C(Nc1ccccc1)N(Cc1ccc(Cl)cc1)C1CCCC1`, the “activation” value is 1.69% (inactive).

For `CCCCOP(=O)(O)OCCCC`, the “activation” value is -0.502% (inactive).

As to `COP(N)(=S)Oc1ccccc1C(=O)OC(C)C` (stereo not drawn), the “activation” value was 0.2% (inactive).

On to `CNC(=O)Oc1ccc(N(C)C)c(C)c1`, for which the “activation” value is -0.619% (inactive).
